Source: article PMC12820563, “FoxP3 forms a head-to-head dimer in vivo and stabilizes its multimerization on adjacent microsatellites”
Over roughly 16,000 sequences, “rpm ratio (pull-down/input)” has its median near 0.5; the highest 2% begin near 5.5. Many of the other results were omitted from the sample, so the highest values are more common in it than they were.

Each sequence was assayed against T1, MBP-FoxP3dN (Mus musculus, UniProt Q99JB6 188-423) (assay: PD-seq (MBP pull-down with sequencing); 20 mM Tris-HCl pH 7.5, 100 mM NaCl, 1.5 mM MgCl2, 0.4 uM protein, 0.1 uM dsDNA library, 30 min, room temperature, amylose pull-down; high values mean tight binding). Details: protein: recombinant; tags: His6-MBP; chain copies: 2; dsDNA, one strand shown.
T1 sequence: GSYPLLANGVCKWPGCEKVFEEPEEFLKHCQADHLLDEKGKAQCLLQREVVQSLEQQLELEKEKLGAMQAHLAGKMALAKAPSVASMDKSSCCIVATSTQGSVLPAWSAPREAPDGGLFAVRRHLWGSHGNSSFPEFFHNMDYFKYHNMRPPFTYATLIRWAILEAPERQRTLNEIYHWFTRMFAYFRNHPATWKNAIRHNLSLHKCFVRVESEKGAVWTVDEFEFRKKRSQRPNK
Procedure, shortened: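 His6-MBP-tagged mouse FoxP3 or FoxP1 fragment lacking the N-terminus, expressed in E. coli, was mixed at 0.4 µM with 0.1 µM Klenow-filled double-stranded degenerate DNA library. Incubation was 30 min at room temperature in Tris pH 7.5 buffer with NaCl and MgCl2. Complexes were caught on amylose resin and washed three times; DNA was released with proteinase K, PCR-barcoded and Illumina-sequenced. Binding is reads-per-million enrichment, pull-down over input, with replicates pooled.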
In the case of “GATGATTGTTCTCCCAGCTGATGAATTGAATATGTCGAGTAAACAAATTTTCCTAATCTTTCTGTTCAAGCGCCATCTAC”, the binding signal is reported as 0.689 RPM ratio (pull-down/input). “GATGATTGTTCTCCCAGCTGATGAATTACGCAACTCGAGTAAACAAATTTTCCTAATCTTTCTGTTCAAGCGCCATCTAC” was tested, and the binding signal was 6.03 RPM ratio (pull-down/input). In the case of “GATGATTGTTCTCCCAGCTGATGAATTGTGTTGATCGAGTAAACAAATTTTCCTAATCTTTCTGTTCAAGCGCCATCTAC”, the binding signal is reported as 7.06 RPM ratio (pull-down/input). “GATGATTGTTCTCCCAGCTGATGAATTTCGCATCTCGAGTAAACAAATTTTCCTAATCTTTCTGTTCAAGCGCCATCTAC” was tested, and the binding signal was 6.74 RPM ratio (pull-down/input). “GATGATTGTTCTCCCAGCTGATGAATTAATCTATTCGAGTAAACAAATTTTCCTAATCTTTCTGTTCAAGCGCCATCTAC” was tested, and the binding signal was 0.398 RPM ratio (pull-down/input). With “GATGATTGTTCTCCCAGCTGATGAATTTATTTTGTCGAGTAAACAAATTTTCCTAATCTTTCTGTTCAAGCGCCATCTAC” the binding signal was 5.94 RPM ratio (pull-down/input). For “GATGATTGTTCTCCCAGCTGATGAATTCCCGCATTCGAGTAAACAAATTTTCCTAATCTTTCTGTTCAAGCGCCATCTAC”, the binding signal was 5.9 RPM ratio (pull-down/input). In the case of “GATGATTGTTCTCCCAGCTGATGAATTGTTTACCTCGAGTAAACAAATTTTCCTAATCTTTCTGTTCAAGCGCCATCTAC”, the binding signal is reported as 7.12 RPM ratio (pull-down/input). In the case of “GATGATTGTTCTCCCAGCTGATGAATTGCTACCGTCGAGTAAACAAATTTTCCTAATCTTTCTGTTCAAGCGCCATCTAC”, the binding signal is reported as 0.615 RPM ratio (pull-down/input). “GATGATTGTTCTCCCAGCTGATGAATTTTATTGCTCGAGTAAACAAATTTTCCTAATCTTTCTGTTCAAGCGCCATCTAC” was tested, and the binding signal was 2.06 RPM ratio (pull-down/input). For “GATGATTGTTCTCCCAGCTGATGAATTCCCATTGTCGAGTAAACAAATTTTCCTAATCTTTCTGTTCAAGCGCCATCTAC”, the binding signal was 0.454 RPM ratio (pull-down/input). With “GATGATTGTTCTCCCAGCTGATGAATTAACACCTTCGAGTAAACAAATTTTCCTAATCTTTCTGTTCAAGCGCCATCTAC” the binding signal was 0.408 RPM ratio (pull-down/input). With “GATGATTGTTCTCCCAGCTGATGAATTTGCGTGTTCGAGTAAACAAATTTTCCTAATCTTTCTGTTCAAGCGCCATCTAC” the binding signal was 3.79 RPM ratio (pull-down/input). In the case of “GATGATTGTTCTCCCAGCTGATGAATTATGCATGTCGAGTAAACAAATTTTCCTAATCTTTCTGTTCAAGCGCCATCTAC”, the binding signal is reported as 6.46 RPM ratio (pull-down/input). With “GATGATTGTTCTCCCAGCTGATGAATTTCCGCATTCGAGTAAACAAATTTTCCTAATCTTTCTGTTCAAGCGCCATCTAC” the binding signal was 6.24 RPM ratio (pull-down/input). “GATGATTGTTCTCCCAGCTGATGAATTTATTGTTTCGAGTAAACAAATTTTCCTAATCTTTCTGTTCAAGCGCCATCTAC” was tested, and the binding signal was 6.4 RPM ratio (pull-down/input). With “GATGATTGTTCTCCCAGCTGATGAATTTCATAGGTCGAGTAAACAAATTTTCCTAATCTTTCTGTTCAAGCGCCATCTAC” the binding signal was 0.343 RPM ratio (pull-down/input). With “GATGATTGTTCTCCCAGCTGATGAATTGCTCCAATCGAGTAAACAAATTTTCCTAATCTTTCTGTTCAAGCGCCATCTAC” the binding signal was 0.467 RPM ratio (pull-down/input). With “GATGATTGTTCTCCCAGCTGATGAATTAATTATGTCGAGTAAACAAATTTTCCTAATCTTTCTGTTCAAGCGCCATCTAC” the binding signal was 1.89 RPM ratio (pull-down/input). In the case of “GATGATTGTTCTCCCAGCTGATGAATTAGTGCGATCGAGTAAACAAATTTTCCTAATCTTTCTGTTCAAGCGCCATCTAC”, the binding signal is reported as 0.851 RPM ratio (pull-down/input). “GATGATTGTTCTCCCAGCTGATGAATTCTGTTAATCGAGTAAACAAATTTTCCTAATCTTTCTGTTCAAGCGCCATCTAC” was tested, and the binding signal was 1.25 RPM ratio (pull-down/input). “GATGATTGTTCTCCCAGCTGATGAATTTCTACCGTCGAGTAAACAAATTTTCCTAATCTTTCTGTTCAAGCGCCATCTAC” was tested, and the binding signal was 0.222 RPM ratio (pull-down/input). In the case of “GATGATTGTTCTCCCAGCTGATGAATTTCTGTGGTCGAGTAAACAAATTTTCCTAATCTTTCTGTTCAAGCGCCATCTAC”, the binding signal is reported as 0.335 RPM ratio (pull-down/input). “GATGATTGTTCTCCCAGCTGATGAATTGTTTTTCTCGAGTAAACAAATTTTCCTAATCTTTCTGTTCAAGCGCCATCTAC” was tested, and the binding signal was 4.35 RPM ratio (pull-down/input). With “GATGATTGTTCTCCCAGCTGATGAATTCTGGTCGTCGAGTAAACAAATTTTCCTAATCTTTCTGTTCAAGCGCCATCTAC” the binding signal was 0.464 RPM ratio (pull-down/input). In the case of “GATGATTGTTCTCCCAGCTGATGAATTAGCCGGCTCGAGTAAACAAATTTTCCTAATCTTTCTGTTCAAGCGCCATCTAC”, the binding signal is reported as 0.203 RPM ratio (pull-down/input). For “GATGATTGTTCTCCCAGCTGATGAATTGCCATCATCGAGTAAACAAATTTTCCTAATCTTTCTGTTCAAGCGCCATCTAC”, the binding signal was 1.56 RPM ratio (pull-down/input). With “GATGATTGTTCTCCCAGCTGATGAATTGTTTACATCGAGTAAACAAATTTTCCTAATCTTTCTGTTCAAGCGCCATCTAC” the binding signal was 8.09 RPM ratio (pull-down/input). With “GATGATTGTTCTCCCAGCTGATGAATTACCCATGTCGAGTAAACAAATTTTCCTAATCTTTCTGTTCAAGCGCCATCTAC” the binding signal was 0.294 RPM ratio (pull-down/input). “GATGATTGTTCTCCCAGCTGATGAATTCGGGCATTCGAGTAAACAAATTTTCCTAATCTTTCTGTTCAAGCGCCATCTAC” was tested, and the binding signal was 4.9 RPM ratio (pull-down/input). “GATGATTGTTCTCCCAGCTGATGAATTCATATTGTCGAGTAAACAAATTTTCCTAATCTTTCTGTTCAAGCGCCATCTAC” was tested, and the binding signal was 1.06 RPM ratio (pull-down/input). For “GATGATTGTTCTCCCAGCTGATGAATTGTTAGTTTCGAGTAAACAAATTTTCCTAATCTTTCTGTTCAAGCGCCATCTAC”, the binding signal was 4.23 RPM ratio (pull-down/input).
